Rin1-Abl PPI inh: human Rin1-Abl interaction inhibition; hit rate 0.4% among 360,000; inhibition, % at 7.35 µM; TR-FRET Rin1/Abl binding, biochemical; P00519+Q13671; in the data active means inhibition above about 5%, passing the limit was not always enough
Neddylation inh: inhibitors of human cullin neddylation. P61081+Q13564. TR-FRET cullin neddylation, biochemical. inhibition, % at 25 µM. hit rate 0.58% among 360,000. AID 651699; in the data active means inhibition above about 36%
ATG4B inh: blocks human ATG4B protease cleavage of LC3 substrate | Q9Y4P1 | ATG4B cleavage of LC3-PLA2, NBD-HPC fluorescence, 1 h | inhibition, % at 8.33 µM | hit rate 0.51% among 340,000 | AID 504462
Target sequence (Q9Y4P1 whole entry, looked up): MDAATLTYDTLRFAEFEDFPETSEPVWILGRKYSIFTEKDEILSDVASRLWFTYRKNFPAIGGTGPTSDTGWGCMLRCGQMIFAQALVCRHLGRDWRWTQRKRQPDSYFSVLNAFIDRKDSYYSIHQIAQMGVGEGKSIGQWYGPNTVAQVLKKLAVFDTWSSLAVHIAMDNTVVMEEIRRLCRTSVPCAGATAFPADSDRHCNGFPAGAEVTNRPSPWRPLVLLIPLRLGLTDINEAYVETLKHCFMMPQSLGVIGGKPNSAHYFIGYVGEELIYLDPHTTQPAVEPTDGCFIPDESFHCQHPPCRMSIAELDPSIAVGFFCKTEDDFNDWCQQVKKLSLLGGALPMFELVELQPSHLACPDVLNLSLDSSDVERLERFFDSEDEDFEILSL
SUMO1-SIM PPI: modulators of human SUMO1-mediated protein-protein interactions; inhibition, % at 20 µM; P63165; SUMO1 binding to a labelled peptide, TR-FRET, 1 h; hit rate 0.33% among 360,000; AID 602429; in the data active means inhibition above about 37%
Target sequence (P63165 whole entry, looked up): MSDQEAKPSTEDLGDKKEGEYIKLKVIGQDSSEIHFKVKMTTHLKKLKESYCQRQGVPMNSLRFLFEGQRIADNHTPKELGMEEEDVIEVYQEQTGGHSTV
Neddyl conf: confirmation of human cullin neddylation inhibitors. shares compounds with Neddylation inh. TR-FRET cullin neddylation biochemical assay. calls only at 25 µM. hit rate 13% among 1,800;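 further: neddylation substrate is the cullin 1 ring ligase complex with SKP2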
* = called active by the depositor; i = inactive; · = not tested or not shown; + = active, no number. Rows were chosen to be rich in hits. Some 1.7% of all compounds tested hit in one or more screens of this group. Unless noted, no stated cut-off is given here; in the data, active means inhibition above about 40%; inactive means the rest.

SMILES	Rin1-Abl PPI inh	Neddylation inh	ATG4B inh	SUMO1-SIM PPI	Neddyl conf
O=C(N/N=C/c1ccc(F)cc1)c1ccc(-n2cnnn2)cc1	0	-1	-8	-2	·
NNC(=O)c1ccc(CSc2cccc3cccnc23)cc1	0	43*	-6	-17	+
CCN(CCC#N)c1ccc(/C=N/Nc2nc(C)cc(=O)[nH]2)c(C)c1	-6	41*	-12	-6	i
CCC(=O)Nc1c(C#N)c2nc3ccccc3nc2n1-c1ccccc1C	0	·	-7	-17	·
CC(=O)c1cccc(Nc2cc(C)nc3ccccc23)c1	-4	3	0	-4	·
CCOc1ccccc1N1CCN(CC(=O)Nc2nccs2)CC1	-1	-4	·	0	·
O=C(Nc1ncnc2c1ncn2[C@@H]1O[C@H](/C=C/C(=O)N2CCN(c3ccc(F)cc3)CC2)[C@@H](O)[C@H]1O)c1ccccc1	1	2	·	-2	·
CC1(C)Oc2cc3oc(=O)ccc3cc2C[C@@H]1O	-5	52*	-4	-7	·
CCNC(=S)N(CCN(C)C)Cc1cc2cc(OCC)ccc2[nH]c1=O	-3	41*	-3	-1	i
COc1ccc(/C=C2/C(=O)N(c3ccccc3)N=C2C)cc1	8.1*	-1	-4	14	·
O=C(NCc1ccc(Cl)cc1)C1CCN(C(=O)c2ccc(Cl)cc2)CC1	-2	0	-6	-2	·
C[C@@H]1COc2cc(N3CCC[C@@H]3CO)ccc2S(=O)(=O)N1	·	11	·	5	·
COC(=O)C1C(O)=C(C(C)=Nc2cccc3ccccc23)C(=O)CC1(C)C (centres undefined)	-1	45*	-5	3	i
Cc1nc(S/C(=C\c2ccc(-c3ccc(C(=O)O)c(Cl)c3)o2)C(=O)O)n[nH]1	-1	-9	6	57*	·
CCOc1ccc(/C=N/NC(=O)c2cc3ccccc3cc2OC)cc1	-2	42*	11	-8	i
O=c1[nH]nc(CNc2ccc(O)cc2)c2ccccc12	2	-18	-5	55*	·
C[C@H](O)C#Cc1ccc2c(c1)O[C@@H](CN(C)Cc1ccc(-c3ccccc3)cc1)[C@H](C)CN([C@@H](C)CO)S2(=O)=O	1	12	·	2	·
COc1ccc(C(=O)Nc2sc3c(c2C(=O)O)CC(C)(C)OC3)cc1	-2	43*	21	0	+
Clc1cccc(CN2CCc3c([nH]c4ccccc34)C2)c1	-3	43*	7	-8	i
Nc1ccc2ncccc2c1N	-3	-7	12	45*	·
O=C(OCC1CCC=CO1)C1CCC=CO1 (centres undefined)	3	3	3	-4	·
O=[N+]([O-])c1ccc(NC2CCCCC2)nc1	0	-24	1	-30	·
CC1(C(=O)NCc2ccccc2)CSCC(=O)N1CCc1c[nH]c2ccccc12 (centres undefined)	·	-5	·	2	·
Cc1cc(N2CCN(C)CC2)nc2ccc(NC(=O)CCC(=O)NCCC3=CCCCC3)cc12	-4	45*	5	4	i
CCOc1ccc2[nH]c(=O)c(CN(CCO)Cc3nnnn3CCc3ccccc3)cc2c1	-2	46*	-15	-4	i
SMILES	Rin1-Abl PPI inh	Neddylation inh	ATG4B inh	SUMO1-SIM PPI	Neddyl conf
O=c1cc(CO)oc(C(Nc2ccccn2)c2ccc(F)cc2)c1O (centres undefined)	3	6	-2	0	·
CC(C)(C)c1ccc(CC(=O)N2CCC2(C)C(=O)NCc2cccc3ccccc23)cc1 (centres undefined)	4	8	·	2	·
O=C(Cn1c(=O)oc2cccnc21)Nc1ccc(C(F)(F)F)cc1	3	40*	-4	18	i
COc1cc(/C=C(/C#N)C(=O)Nc2ccccc2)c(Br)cc1OCc1ccc(C(=O)O)cc1	-11	-43	-3	3	·
Cc1c(F)cccc1NC(=O)CCC(=O)O	-1	-6	-4	-1	·
CCCn1c2ccccc2c2nnc(SCC(=O)Nc3cc(C)on3)nc21	-3	-1	-1	-9	·
CC1(C(=O)Nc2ccc3c(c2)OCCO3)CCC(=O)N1C1CCN(Cc2ccccc2)CC1 (centres undefined)	1	-7	·	4	·
COc1ccc2c(c1)c1nc3ccccc3nc1n2Cc1ccc(OC)c(OC)c1	-1	7	-14	-8	·
COc1ccc(C(C)C)cc1-c1cccc2nncn12	0	45*	·	-4	i
CCN(CC)C(=O)CSc1nc2ccccc2c(=O)n1-c1cccc(OC)c1	-4	-1	-7	5	·
Cc1[nH]c2ccccc2c1/C=N/NC(=O)c1cccc(S(=O)(=O)Nc2ccccc2Cl)c1	-1	44*	-9	19	i
CNc1cc(-c2cccc(C(=O)N3CCOCC3)c2)ncn1	0	22	·	0	·
N#CC(CCc1ccccc1[N+](=O)[O-])(CCc1ccccc1[N+](=O)[O-])C(N)=O	0	-21	-4	-18	·
O=C(N/N=C/c1sc(N2CCOCC2)nc1-c1ccccc1)c1ccc(O)cc1	-2	59*	-4	14	+
COc1ccc2oc(C(=O)NC(C)(C)C)c(C)c2c1	-1	44*	8	1	i
COc1ccc2sc(NC(=O)c3ccco3)nc2c1	-1	40*	-12	7	i
Cc1ccc2c(c1)S(=O)(=O)c1ccc3ccccc3c1N2	-3	6	4	-11	·
CN(CC(=O)Nc1ccccc1Cl)C(=O)COC(=O)c1ccc(C(F)(F)F)cc1	3	-21	-7	-2	·
C[C@H](CO)N1C[C@H](C)[C@@H](CN(C)Cc2ccc3c(c2)OCO3)Oc2c(NS(=O)(=O)c3cn(C)cn3)cccc2C1=O	1	13	-13	6	·
COc1ccc(-c2c(C)nn3c(NC4CCCC4)cc(C)nc23)cc1OC	4	48*	8	7	i
CC(C)(C)n1nnnc1SCC(=O)Nc1nn(-c2ccccc2)nc1C(N)=O	4	48*	-1	-3	i
Cn1c(=O)c2cc(NC(=O)NCCc3ccccc3)ccc2n1Cc1cccc(C(F)(F)F)c1	0	·	·	2	·
Cc1ccc(-n2c3nc(=O)n(C)c(=O)c-3cc3ccccc32)cc1	-5	61*	4	-22	i
Cn1c2nc(=O)n(-c3ccccc3)c(=O)c-2nc2c1CCCC2	9.1*	·	·	4	·
CN(C)c1cccc(C(=O)NCc2ccc3c(c2)OCO3)c1	2	44*	-6	6	+
COc1cccc(CNC(=O)[C@@H]2CCCN2C(=O)[C@@H]2CCCN2C(=O)OC(C)(C)C)c1	·	-13	·	-2	·
Cc1ccc(CNC(=O)C2CCCN(c3nc4ccccc4o3)C2)cc1 (centres undefined)	-2	-6	-10	5	·

Compound activity as filed in PubChem.
